Compound activity: PubChem BioAssay, several laboratories
CHT PAM = allosterically activates the human high affinity choline transporter; Q9GZV3; CHT-expressing cells, membrane potential dye, choline EC20; active compounds read high; LV-AA mutant CHT in HEK293 cells; B-score at 10 µM; 310,000 tested, 0.49% active;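 active = initial fluorescence not abnormally high and integrated response B-score, plate-corrected, over 3 SD above library mean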
Target sequence (Q9GZV3 whole entry, looked up): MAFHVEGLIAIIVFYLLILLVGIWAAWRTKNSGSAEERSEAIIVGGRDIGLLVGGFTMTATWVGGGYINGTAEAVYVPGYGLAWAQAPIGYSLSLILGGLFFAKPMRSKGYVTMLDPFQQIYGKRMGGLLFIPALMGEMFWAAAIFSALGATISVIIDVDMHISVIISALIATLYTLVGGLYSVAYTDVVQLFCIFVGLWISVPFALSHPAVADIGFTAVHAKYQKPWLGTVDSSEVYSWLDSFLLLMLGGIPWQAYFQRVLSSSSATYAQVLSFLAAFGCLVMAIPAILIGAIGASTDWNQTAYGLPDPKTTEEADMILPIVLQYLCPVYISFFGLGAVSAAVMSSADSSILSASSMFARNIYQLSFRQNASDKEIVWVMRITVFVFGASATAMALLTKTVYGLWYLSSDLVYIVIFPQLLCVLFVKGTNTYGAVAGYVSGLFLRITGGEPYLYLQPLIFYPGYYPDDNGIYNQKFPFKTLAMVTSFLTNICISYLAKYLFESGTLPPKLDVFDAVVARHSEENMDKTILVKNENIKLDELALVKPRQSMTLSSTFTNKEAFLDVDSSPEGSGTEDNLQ
CHT block = human CHT choline transport inhibition; CHT-expressing cells, membrane potential dye, choline response; active compounds read low; Q9GZV3; 310,000 tested, 0.86% active; B-score at 10 µM;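 active = B-score over 3 SD under the library average, and starting fluorescence ratio not unusually high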;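 also: choline stimulus applied at its EC90 after an EC20 pre-addition; B-score computed on integrated fluorescence ratio after choline addition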
MIN6 prolif = MIN6 beta-cell proliferation induction; MIN6 cells proliferation, ATPlite luminescence, 48 h; cells starved in 0.2% serum; 100% = growth in 10% serum; proliferation, % at 10 µM; 330,000 tested, 0.29% active;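 active = compounds whose signal lies at least 3.5 SD above the mean of all wells on their plate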
TAG inh = triacylglycerol accumulation inhibition | H9c2 cells, Nile Red lipid (TAG) fluorescence; cells loaded with 200 µM oleic acid | AID 651582 | inhibition, % at 12.5 µM | 230,000 tested, 0.66% active;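 active = pattern-corrected inhibition of lipid staining of at least 50% with the nuclear-stain viability signal not falling by more than 50%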
Numbers stand for hits; n = inactive; x = no result shown; ! = not confirmed by another sample. Hits are enriched below; roughly 1.7% of the tested compounds scored in any of these assays.

SMILES | CHT PAM | CHT block | MIN6 prolif | TAG inh
O=C(NCC(c1ccco1)N1CCCC1)c1cn(-c2ccccc2)nc1-c1ccc(F)cc1 (centres undefined) | x | x | n | n
CCOc1cc(/C=C2/C(=N)N3C(=NC2=O)SN=C3S(C)(=O)=O)ccc1OS(=O)(=O)c1ccccc1 | n | -5.55 | n | x
CCOc1ccc2nc(NC(=O)c3ccccn3)sc2c1 | n | n | n | 50.9
CC(C)(C)c1ccc(C(=O)NC(=O)COC(=O)c2ccc(Br)o2)cc1 | x | x | n | n
O=[N+]([O-])c1ccc(-n2cnc3ccccc32)c([N+](=O)[O-])c1 | n | n | n | n
O=c1c(Br)c(Br)cnn1-c1ccccc1 | x | x | x | 90
O=C(CC(Sc1ccc(Br)cc1)C(=O)O)c1ccc(Br)cc1 (centres undefined) | n | -7 | n | x
Cc1ccc(Nc2nc(N)nc(-c3oc4ccccc4c3C)n2)cc1 | n | n | n | 58
Cc1nn(-c2ccc(Cl)cc2)c2[nH]c(CCl)cc(=O)c12 | n | -9.41 | n | x
CCN(CC)S(=O)(=O)c1ccc(N2CCCCC2)c(NC(=O)c2ccncc2)c1 | n | n | n | n
OCc1cc(C(O)CNCCCCCCOCCCCc2ccccc2)ccc1O (centres undefined) | n | -5.78! | n | n
O=C(NNC1=C(C(=O)C(F)(F)F)CCC1)c1cccnc1 | n | n | n | n
COc1ccc2[nH]cc(CCNC(=O)Cc3ccc(F)cc3)c2c1 | n | n | n | n
COc1ccccc1-c1sc2cc3c(cc2c1-c1ccc(OCCN2CCCCC2)cc1)OCO3 | x | x | n | 63
CCOC(=O)N1CCN(C2=Nc3cccc4cccc2c34)CC1 | n | -7.09 | n | x
CCCC1(c2ccccc2)NC(=O)N(CC(=O)c2[nH]c(C)c(C(=O)OCC)c2C)C1=O (centres undefined) | n | -9.81 | n | n
CCN(CCCNC(=O)c1cn(CC)c2ccc(S(=O)(=O)N(C)C)cc2c1=O)c1cccc(C)c1 | n | n | n | 55.7
COc1ccc(CN(C(=O)c2snc(C(N)=O)c2N)C(CC(C)C)C(=O)NC2CCCCC2)cc1 (centres undefined) | n | n | n | x
Cc1ccc(-n2ncc(Br)c(Br)c2=O)cc1 | x | x | x | 66
c1ccc(COc2ccc(-c3sc(Nc4ccccc4)n[n+]3-c3ccccc3)cc2)cc1 | 8 | n | n | x
CCOc1ccc(S(=O)(=O)N2CCCC(C(=O)N3CCOCC3)C2)cc1Cl (centres undefined) | n | n | n | x
COc1ccccc1-c1cc(C(=O)NC2CCN(C)CC2)c2ccc(Cl)c(C)c2n1 | n | n | n | 103
CC(C)(C)c1ccc(S(=O)(=O)N2CCN(C(=O)C3CCC3)CC2)cc1 | n | n | n | n
CC(C)N(C)c1ncnc2c1ncn2[C@H]1CN(Cc2ccc3c(c2)OCO3)C[C@@H](CO)O1 | x | x | x | n
CC(C)(C)n1nnnc1C(c1cccc(C#N)c1)N1CCCCCC1 (centres undefined) | n | n | n | n
SMILES | CHT PAM | CHT block | MIN6 prolif | TAG inh
COc1ccc(C(=O)Nc2ccccc2C(=O)NC(Cc2c[nH]c3ccccc23)C(=O)O)cc1 (centres undefined) | n | n | n | x
COc1cc(C(=O)OCC(=O)NC2CCCCC2)cc(OC)c1OC | x | x | n | n
Cc1cc(C)c2c(n1)nn1c(NCCCN(C)C)cc(C)nc21 | 8.06 | n | n | n
COc1ccc(C(=O)Nc2ccccc2N2CCCC2)cc1S(=O)(=O)N1CCOCC1 | n | n | n | n
CCOc1ccc2nc(NC(=O)Cc3cccs3)sc2c1 | n | n | n | 64.3
O=C(NCCN1CCCCC1)c1cc(Cl)ccc1Cl | n | n | n | n
O=C(O)CCCN1C(=O)/C(=C\c2ccccc2OCc2ccccc2)SC1=S | n | -7.7 | n | x
COc1ccccc1CNC(=O)[C@H](C)NC(=O)C1CCN(C(=O)[C@@H](N)CC(C)C)CC1 | n | n | n | x
COc1ccccc1-c1noc2ncnc(Nc3cccc(C)c3C)c12 | n | n | n | n
CC(C)[C@H](NC(=O)c1ccco1)C(=O)NC12CC3CC(CC(C3)C1)C2 | n | n | n | n
O=C1C(NS(=O)(=O)c2cccs2)=C(N2CCN(c3cccc(Cl)c3)CC2)C(=O)c2ccccc21 | n | n | n | 50.4
CCN(C(=O)CSc1ncccn1)c1cccc2ccccc12 | x | x | n | n
C=CCNc1nc(C)c(C(C)=O)cc1C#N | n | n | n | n
Cc1ccc(NC(=O)CCc2nnc3ccc(N4CCC5(CC4)OCCO5)nn23)cc1F | n | n | n | x
Nc1nc(Cl)nc(N(c2ccccc2)c2ccccc2)n1 | n | n | n | n
Cc1ccc(N=Nc2ccc(O)c3ncccc23)cc1 | n | n | x | 87
Cc1ccc(-c2nc(NCc3ccc(F)cc3)n(S(C)(=O)=O)n2)cc1 | n | n | n | n
CCn1cc([N+](=O)[O-])c(C(=O)N2N=C(c3ccc(Cl)c(Cl)c3)CC2c2ccccc2O)n1 (centres undefined) | n | n | n | n
Cc1ccc(C(=O)c2c3ccc(C(F)(F)F)cc3[n+]([O-])n2CCCC(N)=O)cc1 | n | n | n | n
CC(=O)Oc1ccc(Cl)cc1CN(C(C)=O)C1CCCCC1 | x | x | x | n
CCOc1cccc(C(=O)Nc2ccccc2N2CCN(C(=O)C(C)C)CC2)c1 | n | -5.7 | n | n
O=[N+]([O-])c1cc(-c2ccc(/C=N/n3cnnc3)o2)ccc1Cl | 6.46 | n | n | n
O=[N+]([O-])c1cc2cccnc2c2ncccc12 | 7 | n | n | n
CCCCCC(=O)Nc1ccccc1N1CCOCC1 | n | n | n | x
CCn1cc([N+](=O)[O-])c(C(=O)N2N=C(c3ccc4ccccc4c3)CC2c2cc(Br)ccc2O)n1 (centres undefined) | n | n | n | 56.5
SMILES | CHT PAM | CHT block | MIN6 prolif | TAG inh
CCOc1ccc(OCc2ccc(C(=O)NN=Cc3ccc[nH]3)cc2)cc1 | x | x | n | 60.3
Nc1nn(-c2ccccc2)c(N)c1N=Nc1cccc(F)c1 | n | n | n | 54
CN(C)CCn1c2ccccc2c2nc3ccc([N+](=O)[O-])cc3cc21 | n | n | n | 56
CCN(CC)c1nc2c(c(=O)n(C)c(=O)n2C)n1CCCc1ccccc1 | n | n | n | x
Cc1c(N=Cc2cccs2)c(=O)n(-c2ccccc2)n1C | n | n | n | x
Cc1ccc(S(=O)(=O)NC(=O)Nc2ccc(N(C)C)cc2)cc1 | n | n | n | 60
COc1cc(/C=C2/SC(=Nc3ccc(O)cc3)NC2=O)ccc1O | n | n | n | 59
COc1ccc(Nc2c(-c3ccco3)nc3cccc(C)n23)cc1 | n | n | n | n
COc1ccc(O)c(C(=O)c2cnn(C(=O)c3ccc(C)cc3)c2)c1 | x | x | n | n
CN(Cc1ccc(Cl)s1)C(=O)CCl | n | n | n | 65.4
COc1ccc(-c2csc(NC(=O)c3ccccc3Br)c2C(=O)O)cc1 | n | -6.2 | n | x
